# Laboratory results reported in the supplement of paper PMC10338343.
# ± gives the standard deviation.
# Tested on: MILI (PIWIL2) piRISC loaded with piRNA #1 (26 nt)
# Assay: pre-steady-state target cleavage rate (min^-1); guide: piRNA #1 5'p-UGAGGUAGUAGGUUGUAUAGUAUCCA; MIWI and MILI are mouse PIWI proteins and EfPiwi is from a freshwater sponge; tags in brackets are library labels; higher = faster piRNA-guided slicing of the target
# Details: auxiliary factor: 500 nM mouse GTSF1
# Outline: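 The method was Cleave-'n-Seq, in which uncleaved targets from a transcribed, DNA-blocked target RNA library were sequenced after exposure to active affinity-purified piRISC carrying one synthetic guide, with or without GTSF1 partner protein. Reactions contained 0.1 nM library, 1 nM piRISC and, where present, 500 nM GTSF1 in HEPES–potassium acetate buffer at 33 °C for 0–8 or 0–960 min. Reads were normalised to depth and to weakly complementary targets, three trials were pooled, and k3 was capped at 0.0001 min^-1. The pre-steady-state cleavage rate came from a burst-and-steady-state fit.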
row,Sequence,pre-steady-state target cleavage rate
1,GGAGUGGAUACUAUAGAACCUACUAGCUCA,0.00733 ± 0.0025
2,GGAGACCAUACUAUACAACCUAGUUCCUCA,0.0546 ± 0.018
3,GGAGAAGAUACUAUACAACCUACUACCUCA,0.22 ± 0.016
4,GGAGACCAUACUAUACUACCUACUACCACA,0.217 ± 0.021
5,GGAGACCAUACUUUACAACCUACUACCUGA,0.0887 ± 0.018
6,GGAGACCUAACUAUACAACCUGCUACCUCA,0.0157 ± 0.0084
7,GGAGACCUUACUAUACAACCUACUACCUCU [g2:g22:cont:t1U],0.177 ± 0.017
8,GGAGAGGAUACUAUACAUCCUUCUACCUCA,0.0216 ± 0.0041
9,GGAGACGAUACUAUUCAACCUACUACCUCA,0.202 ± 0.013
10,GGAGACCUUACUAUACAACCUACUACCUCCA,0.133 ± 0.014
11,GGAGUGGAUACUAUACAACCUACUACACUCA,0.128 ± 0.018
12,GGAGACCUUACUAUGACAACCUACUACCUCA,0.179 ± 0.018
13,GGAGACGAUACUAUACAACCUACUAACUCA,0.0612 ± 0.016
14,GGAGACGAUUCUAUACAACCAACUACCUCA,0.00752 ± 0.0023
15,GGAGACCUAACAAUACAUCCUACUACCUCA,0.191 ± 0.031
16,GGAGACCAUAGUAUACAACCUACUACGUCA,0.0462 ± 0.0097
17,GGAGAGGAUACUAUACAAUCUACUACCUCA,0.129 ± 0.0097
18,GGAGAGGAUACUAUACAACCUACUGCCUCA,0.126 ± 0.014
19,GGAGACCUUACUUUACAUCCUACUACCUCA,0.26 ± 0.022
20,GGAGACGAUACUAUACAUCGUACUACCUCA,0.0496 ± 0.0064
21,GGAGAGGAUACUAAACAAGCUACUACCUCA,0.165 ± 0.014
22,GGAGUGGAAACUAUACAAGCUACUACCUCA,0.257 ± 0.021
23,GGAGUGGAUACUAUACAACCUAGAACCUCA,0.0036 ± 0.0022
24,GGAGACCUAACUAUACAACCUACUGCCUCA,0.102 ± 0.024
